Bioassay records: PubChem, several laboratories
A selection: hits, their analogues and other compounds. The true share with any hit is near 2%.
GC-B act: GC-B (human) receptor activation; P20594; HEK293-GC-B cells, CNP EC30, cGMP TR-FRET; 0% at EC30 CNP, 100% saturating CNP; activation, % at 10 µM; hit rate 0.11% among 370,000;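 active = activation at 10 µM reaching about 35% in either raw or pattern-adjusted values, limit read from the data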
Target sequence (P20594 whole entry, looked up): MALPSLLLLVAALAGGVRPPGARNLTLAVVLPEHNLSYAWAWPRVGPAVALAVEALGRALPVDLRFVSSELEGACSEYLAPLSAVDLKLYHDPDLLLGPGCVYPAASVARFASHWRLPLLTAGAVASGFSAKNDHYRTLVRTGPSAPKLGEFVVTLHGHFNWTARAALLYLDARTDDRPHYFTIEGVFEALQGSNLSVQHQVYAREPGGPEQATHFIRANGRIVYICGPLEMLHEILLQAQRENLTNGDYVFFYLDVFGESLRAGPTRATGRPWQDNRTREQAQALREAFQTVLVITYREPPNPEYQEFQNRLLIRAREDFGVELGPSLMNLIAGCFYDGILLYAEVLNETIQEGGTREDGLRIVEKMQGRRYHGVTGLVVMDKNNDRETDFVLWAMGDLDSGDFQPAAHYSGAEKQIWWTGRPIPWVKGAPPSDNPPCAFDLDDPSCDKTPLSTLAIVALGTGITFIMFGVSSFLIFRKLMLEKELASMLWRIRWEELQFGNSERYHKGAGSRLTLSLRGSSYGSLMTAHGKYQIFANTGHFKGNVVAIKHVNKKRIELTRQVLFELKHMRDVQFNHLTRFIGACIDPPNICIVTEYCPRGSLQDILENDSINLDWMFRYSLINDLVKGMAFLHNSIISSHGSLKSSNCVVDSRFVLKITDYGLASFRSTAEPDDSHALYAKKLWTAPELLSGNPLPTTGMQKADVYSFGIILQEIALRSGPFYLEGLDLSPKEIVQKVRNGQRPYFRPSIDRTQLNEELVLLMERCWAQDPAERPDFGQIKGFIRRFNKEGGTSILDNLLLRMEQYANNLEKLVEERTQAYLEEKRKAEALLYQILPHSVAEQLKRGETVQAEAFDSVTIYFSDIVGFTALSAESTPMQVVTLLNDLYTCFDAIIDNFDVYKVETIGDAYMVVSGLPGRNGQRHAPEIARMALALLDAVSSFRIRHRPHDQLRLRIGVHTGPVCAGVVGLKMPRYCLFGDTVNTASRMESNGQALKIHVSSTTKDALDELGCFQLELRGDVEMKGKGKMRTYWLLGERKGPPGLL
FAS TE block: FAS thioesterase (human) inhibition; hit rate 0.67% among 360,000; AID 602261; recombinant FAS-TE, OMFH fluorogenic substrate, fluorescence endpoint; inhibition, % at 15 µM; P49327;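 active = compounds whose normalised, plate-corrected inhibition of enzyme fluorescence in the single-dose primary screen is 50% or more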;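 also: 0% = DMSO with enzyme and 100% = substrate without enzyme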
ADAM10 inh: inhibitors of human ADAM10. O14672. recombinant ADAM10, EDANS/DABCYL FRET peptide cleavage, 3 h. inhibition, % at 7 µM. hit rate 0.62% among 370,000;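 active = inhibition above a per-campaign cutoff equal to the mean of compounds falling between control-based bounds plus 3 SD, cut at about 20% in these data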;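 also: 0% = DMSO wells while the 100% control is not disclosed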
GC-A act: GC-A (human) enzyme activation. hit rate 0.14% among 370,000. HEK293 GC-A cells, cGMP TR-FRET, EC30 ANP; 0% at EC30 ANP, 100% saturating ANP. activation, % at 10 µM. AID 1671463. P16066; in the data active = activation above about 40%
ADAM17 inh: inhibitors of human ADAM17; P78536; recombinant ADAM17, EDANS/DABCYL FRET peptide cleavage; inhibition, % at 6.95 µM; hit rate 0.83% among 370,000; AID 720648;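 active = inhibition above the mean of compounds lying between control limits plus 3 SD, set per campaign, cut at about 8.5% in these data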;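 also: 0% = DMSO-only wells as the low control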
ADAM10 confirm: confirmation of inhibitors of human ADAM10; AID 743208; shares compounds with ADAM10 inh; inhibition, % at 6.95 µM; ADAM10 QFRET peptide cleavage, EDANS fluorescence; hit rate 1% among 2,100;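 active = inhibition above about 20% chosen separately for each screening run, limit read from the data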;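 also: 0% = DMSO wells and 100% = marimastat wells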
ADAM17 counter: ADAM17 inhibition, counter-screen for ADAM10 exosite hits. ADAM17 QFRET peptide cleavage, EDANS fluorescence. inhibition, % at 6.95 µM. shares compounds with ADAM10 inh. hit rate 0.5% among 2,100;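 active = mean triplicate inhibition above the solvent-only control wells' mean plus 3 SD, cut at about 12% in these data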;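 also: 0% = DMSO wells and 100% = marimastat wells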
* = called active by the depositor; . = not tested or not shown.

SMILES	GC-B act	FAS TE block	ADAM10 inh	GC-A act	ADAM17 inh	ADAM10 confirm	ADAM17 counter
CC(NCc1ccco1)C(=O)N1CCCC1 (centres undefined)	-9	.	-11	1	1	.	.
Cc1ccc(NC(=O)CN2CCN(c3nc(-c4ccccc4)cs3)CC2)cc1C	0	.	22*	-3	7	7	2
OC(CN1CCN(c2ccccn2)CC1)Cn1c2ccc(Cl)cc2c2cc(Cl)ccc21 (centres undefined)	-10	20	22*	-11	8	10	4
NS(=O)(=O)c1ccc(CCNC(=O)c2cc(-c3cc(Cl)ccc3O)n[nH]2)cc1	-6	-2	23*	5	2	2	2
CCCN1CC(=O)N2[C@H](C[C@@]3(n4ccc5ccccc54)c4ccccc4N(S(=O)(=O)c4ccccc4)[C@@H]23)C1=O	5	.	6	-4	4	.	.
COc1ccc(S(=O)(=O)N2CCCCC2)cc1NC(=O)Cc1c[nH]c2ccccc12	2	12	9	1	2	.	.
Cc1ccsc1/C=N/NC(=O)c1nnn(-c2nonc2N)c1CN(C)c1ccccc1	-1	18	22*	-2	7	2	1
C/C=C(\C)C(=O)N1CC2(CC(c3cccc(NC(=O)COc4ccc(Cl)cc4)c3)=NO2)C[C@@H]1C(N)=O (some centres undefined)	2	-4	85*	-1	-3	1	1
COc1ccccc1OCC(=O)NCCc1nc2ccccc2[nH]1	-1	-7	0	-10	4	.	.
COc1cc(/C=N/NC(=O)c2cccc([N+](=O)[O-])c2)cc(OC)c1O	-9	8	6	-3	0	.	.
C[C@@H]1CN([C@@H](C)CO)C(=O)c2cccc(NC(=O)Nc3ccc(F)cc3)c2O[C@@H]1CN(C)Cc1ccc(Oc2ccccc2)cc1	-3	19	21*	-10	4	7	2
Cc1ccc(CNC(=O)CO/N=C/c2ccc(C(C)(C)C)cc2)cc1	-4	26	8	-2	-3	.	.
Cc1c(N2C(=O)/C(=C\c3ccccc3O)SC2=S)c(=O)n(-c2ccccc2)n1C	-5	-4	-10	-2	-6	.	.
O=C(N/N=C\c1ccc(Cl)cc1Cl)c1sccc1-n1cccc1	-2	15	20*	-2	2	7	2
CCn1c(=S)sc2c(=O)n(CC(=O)Nc3ccccc3OC)c(C)nc21	6	38	-13	-1	-7	.	.
COC(=O)[C@]12C[C@H](CC(=O)NCc3cccc(C(F)(F)F)c3)C(=O)N(Cc3cccc4ccccc34)C1=C[C@H](C(C)C)O[C@@H]2C1CC1	3	.	25*	-1	3	10	3
COc1ccc2oc(C)c(C(=O)NN)c2c1	3	-8	-1	-4	-2	.	.
CC(O)(c1cccc(F)c1)c1nc(-c2csc3ccccc23)cs1 (centres undefined)	-7	27	23*	-2	6	8	3
CCOC(=O)C1C(=O)C=C(C)C(C(=O)OCC)C1c1cccc([N+](=O)[O-])c1 (centres undefined)	-11	5	20*	-10	1	2	0
COCCCN1C(=O)c2[nH]nc(-c3cc(C)cc(C)c3O)c2C1c1ccc(O)c(OC)c1 (centres undefined)	0	-72	4	-5	2	.	.
CCCCNC(=O)C[C@H]1C[C@@]2(C(=O)OC)C(=C[C@H](COCc3ccccc3)O[C@@H]2C)N(Cc2cccc3ccccc23)C1=O	0	.	-1	0	-3	.	.
